Data taken from PubChem BioAssay AID1851 (National Center for Advancing Translational Sciences (NCATS), 2009).
About 2,600 (16%) of roughly 16,000 compounds were called active. Not shown: some 20% with an inconclusive outcome. Calls come from the whole dose curve; as a rule, active = well fitted curve in the direction sought with a large enough effect; inconclusive = small, poorly fitted or top-dose-only effect, or effect the other way; inactive = no such curve, though single readings can be large or run the other way. This excerpt belongs to a sample that is enriched for actives.

Target: Cytochrome P450 2D6 (Homo sapiens) (UniProt P10635)
Sequence (P10635 whole entry, looked up): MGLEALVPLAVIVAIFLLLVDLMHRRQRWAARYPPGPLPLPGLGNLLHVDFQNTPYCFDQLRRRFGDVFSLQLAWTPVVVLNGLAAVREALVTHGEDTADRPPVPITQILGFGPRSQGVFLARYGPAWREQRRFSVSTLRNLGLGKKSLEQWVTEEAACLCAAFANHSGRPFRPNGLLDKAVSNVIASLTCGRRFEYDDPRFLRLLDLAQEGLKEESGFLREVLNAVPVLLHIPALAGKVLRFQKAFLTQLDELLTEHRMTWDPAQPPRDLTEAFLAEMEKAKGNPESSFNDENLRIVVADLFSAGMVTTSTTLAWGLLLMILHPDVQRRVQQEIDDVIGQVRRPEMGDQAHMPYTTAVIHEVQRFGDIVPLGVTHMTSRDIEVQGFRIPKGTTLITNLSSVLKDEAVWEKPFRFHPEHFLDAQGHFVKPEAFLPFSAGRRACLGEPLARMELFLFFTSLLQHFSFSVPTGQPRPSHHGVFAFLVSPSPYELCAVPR
Assay: Cytochrome panel assay with activity outcomes
Conditions: recombinant CYP, pro-luciferin dealkylation, luminescence, p450-cyp2d6; series mostly up to 57.1 µM; activity, negative = inhibition: at the top concentration
% is set by controls: 0 for no effect and ±100 for the full control effect.

Compound	activity, negative = inhibition	AC50
C[C@H]1CCCC=CC2C[C@H](O)C[C@@H]2[C@H](O)/C=C\C(=O)O1 (stereo partly specified)	9.19% (inactive)	
CN=C(NC#N)NCCSCc1nc[nH]c1C	8.36% (inactive)	
O=C(O)[C@H]1C[C@@H]1[C@H](NP(=O)(c1ccccc1)c1ccccc1)c1ccccc1	10.1% (inactive)	
CC(C)[C@@]1(NC(=O)[C@@H]2C[C@H]3c4cccc5[nH]cc(c45)C[C@@H]3N(C)C2)O[C@@]2(O)[C@H]3CCCN3C(=O)[C@H](Cc3ccccc3)N2C1=O	-17.1% (inactive)	
COC(=O)[C@H]1C(=O)c2ccccc2O[C@@](C(=O)OC)(c2ccccc2)[C@@H]1c1ccccc1	11.5% [at 11.4 µM] (inactive)	
C=C1[C@@H]2C[C@@]3([C@H]1O)[C@H]1C[C@@H]4[C@@]5(C)CC[C@H](O)[C@]4([C@H]1N(CC)C5)[C@H]3C[C@H]2O	-0.649% [at 25.6 µM] (inactive)	
CC[C@H](C)[C@@H]1O[C@]2(CC[C@@H]1C)C[C@H]1C[C@H](CC=C(C)[C@@H](O[C@@H]3C[C@H](OC)[C@H](O[C@@H]4C[C@H](OC)[C@H](O)[C@H](C)O4)[C@H](C)O3)[C@@H](C)C=CC=C3CO[C@@H]4[C@@H](O)C(C)=C[C@@H](C(=O)O1)[C@]34O)O2	-16.5% [at 25.6 µM] (inactive)	
O=C(Oc1ccc(S(=O)(=O)F)cc1F)c1ccccc1Cl	12.8% [at 11.4 µM] (inactive)	
C[C@@H]1O[C@@H](O[C@H]2C[C@@H](O)[C@@]3(CO)[C@H]4[C@H](O)C[C@]5(C)[C@@H](C6=CC(=O)OC6)CC[C@]5(O)[C@H]4CC[C@@]3(O)C2)[C@@H](O)[C@H](O)[C@H]1O	-4.25% [at 11.4 µM] (inactive)	
C[C@H](c1ccccc1)N1CCN([C@@H](C)c2ccccc2)CC1		63.1 nM (active)
N[C@@H](CSC1c2ccccc2-c2ccccc21)C(=O)O	-14.3% [at 11.4 µM] (inactive)	
C=C(C)CN1CC[C@@]23c4c5ccc(O)c4O[C@H]2c2[nH]c4ccccc4c2C[C@]3(O)[C@@H]1C5	1.9% (inactive)	
C[C@]12CC[C@H](O)C[C@@H]1CC[C@H]1[C@H]2CC[C@]2(C)[C@H](C(=O)CO)CC[C@@H]12	-4.84% (inactive)	
C[C@@]12CC[C@H](O)C[C@@H]1CC[C@H]1[C@H]2CC[C@@]2(C)[C@@H](C3=CC(=O)OC3)CC[C@]12O	-0.173% [at 25.6 µM] (inactive)	
O=C(O)[C@H]1[C@H](C(=O)O)[C@H]2CC[C@@H]1O2	2.98% (inactive)	
CCCn1c(=O)c2[nH]c(C3CCCC3)nc2n(CCCOC(=O)c2ccc(S(=O)(=O)F)cc2)c1=O	-2.07% (inactive)	
CCNC(=O)[C@@H]1O[C@@H](n2cnc3c(N)ncnc32)[C@H](O)[C@H]1O	1.61% (inactive)	
CCS(=O)(=O)Nc1cccc(C(=C2CCCCC2)c2cnc[nH]2)c1		7940 nM (active)
O=C(O)c1nn(Cc2ccc(Cl)cc2Cl)c2ccccc12	0.0532% (inactive)	
COc1cc(CNC(=O)CCCC/C=C\C(C)C)ccc1O	-14.5% [at 25.6 µM] (inactive)	
S=C=Nc1cccc(C2(N3CCCCC3)CCCCC2)c1		10000 nM (active)

Compound	activity, negative = inhibition	AC50
C[C@](N)(CCP(=O)(O)O)C(=O)O	8.58% (inactive)	
Cn1c(=O)c2[nH]cnc2n(C)c1=O.[CH2-][C@H](Cc1cccc2cc(C(=O)O)c(=O)oc12)OC.[Hg].[OH-]	10.9% [at 11.4 µM] (inactive)	
CCN1C[C@]2(C)CC[C@H](O)[C@@]34[C@@H]5CC6[C@@H](OC)C[C@@](O)([C@@H]5[C@@H]6O)[C@H](C[C@@H]23)[C@H]14	3.42% [at 25.6 µM] (inactive)	
COc1ccc(C2NCc3ccc4c(c3-n3cccc32)OCO4)cc1OC (stereo unspecified)		398 nM (active)
O=C(O)CP(=O)(O)c1ccc(Cl)cc1	9.45% (inactive)	
C[C@@H]1O[C@H](C[N+](C)(C)C)CS1	4.31% (inactive)	
CN1[C@@H](CC(=O)c2ccccc2)CCC[C@@H]1C[C@@H](O)c1ccccc1		79.4 nM (active)
COC(=O)[C@@H]1[C@@H](O)[C@@]2(O)c3c(OC)cc(OC)cc3O[C@@]2(c2ccc(OC)cc2)[C@H]1c1ccccc1	18.2% [at 11.4 µM] (inactive)	
CC(N)Cc1ccccc1Sc1ccc(O)cc1 (stereo unspecified)		10000 nM (active)
CCN(CC)C(=O)N[C@H]1C[C@H]2c3cccc4[nH]cc(c34)C[C@@H]2N(C)C1		39.8 nM (active)
CNC(C)Cc1ccccc1Sc1ccc(O)cc1 (stereo unspecified)		3160 nM (active)
O=C(c1ccccc1F)c1cn(CC(=O)N2CCOCC2)c2ccccc12	-6.53% (inactive)	
CN1C2C=C3C(C#N)=C(N)C(C#N)(C#N)[C@H](c4c(F)cccc4F)[C@H]3C1CC2 (stereo partly specified)	-27.7% (inactive)	
C[C@H](N)[C@@H](O)c1ccccc1	-7.7% [at 25.6 µM] (inactive)	
CC(=O)[C@@H]1CC[C@@H]2[C@@H]3CCC4=CC(=O)CC[C@@]4(C)[C@H]3CC[C@]21C	-11.4% [at 25.6 µM] (inactive)	
COc1cc(CCN)ccc1O	-0.172% (inactive)	
CC(C)N[C@@H](C)Cc1ccc(I)cc1		100 nM (active)
C[C@@]12CC[C@H]3[C@@H](CC=C4C[C@H](OS(=O)(=O)O)CC[C@]43C)[C@H]1CCC2=O	9.55% (inactive)	
N[C@H](Cc1o[nH]c(=O)c1Cl)C(=O)O		158 nM (active)
COc1cc([C@@H](O)CN)ccc1O	-2.5% (inactive)	
